Source: PubChem BioAssay
In the library only some 1.4% were active in any assay of this set; here they are far more common.
E coli Lon inh: E. coli protease La inhibition | P0A9M0 | purified E. coli Lon protease, fluorescence polarization | inhibition, % at 7.94 µM | 0.42% of 360,000 active | AID 602123; in the data active = inhibition above about 13%, passing the limit was not always enough;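 note: 0% = enzyme with probe and DMSO and 100% = no enzyme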
MCL1-BIM inh: inhibitors of human MCL1 binding to BIM-BH3 peptide | Q07820 | GST-MCL1 / FITC-Bim-BH3 fluorescence polarization | inhibition, % at 10.9 µM | 0.68% of 320,000 active | AID 2057;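 active = inhibition above the mean inhibition of all tested compounds plus 3 SD, set per campaign, cut at about 40% in these data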;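 note: 0% = DMSO wells and 100% = unlabeled Bim-BH3 peptide control; higher means more loss of mP so more displacement of Bim peptide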
GLD-1 TGE inh: GLD-1-TGE RNA interaction inhibition (C. elegans). Q17339. purified GLD-1 + fluorescein TGE RNA, fluorescence polarization. inhibition, % at 5.96 µM. 0.44% of 320,000 active;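 active = percent inhibition above a per-plate cutoff, the plate mean of test compounds plus 3 SD, cut at about 30% in these data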;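 note: 0% = DMSO wells with GLD-1 and probe and 100% = wells lacking GLD-1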
EBV gp42 block: inhibitors of Epstein-Barr virus glycoprotein 42; Q1HVG2; Fluorescence polarization binding assay, mP read-out; inhibition, % (tested at 21.74 µM); 0.42% of 220,000 active; AID 1085; in the data active = inhibition above about 50%
Target sequence (Q1HVG2 whole entry, looked up): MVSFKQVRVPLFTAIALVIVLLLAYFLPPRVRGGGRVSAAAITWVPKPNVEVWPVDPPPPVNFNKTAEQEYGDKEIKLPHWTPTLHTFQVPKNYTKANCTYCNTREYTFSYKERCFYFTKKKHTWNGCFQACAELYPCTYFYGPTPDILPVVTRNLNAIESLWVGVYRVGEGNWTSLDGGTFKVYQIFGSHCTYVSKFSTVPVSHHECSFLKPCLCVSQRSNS
MEX-5 binding: C. elegans MEX-5 TCR-2 RNA binding activity; Q9XUB2; AID 1832; MEX-5/FITC-TCR2 RNA binding, fluorescence polarization; stronger effect = lower value; activity score (negative = inhibition of binding), % at 10 µM; 0.38% of 300,000 active;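 active = inhibition past about -25% in most replicates, and total fluorescence under double the plate's negative control median, limit read from the data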;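 note: 0% = DMSO and -100% = 5 µM competing unlabeled TCR2 RNA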
BCLXL inh: blocks human Bcl-xL binding to Bim BH3 peptide. inhibition, % at 10.9 µM. AID 2129. Q07817. GST-Bcl-xL / FITC-Bim BH3 peptide fluorescence polarization. 0.7% of 320,000 active;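 active = inhibition above the mean of all tested compounds plus 3 SD, cutoff set per campaign, cut at about 30% in these data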;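 note: 0% = DMSO wells and 100% = unlabeled Bim-BH3 peptide competitor; inhibitors lower millipolarization by displacing the labeled peptide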
Target sequence (Q07817 whole entry, looked up): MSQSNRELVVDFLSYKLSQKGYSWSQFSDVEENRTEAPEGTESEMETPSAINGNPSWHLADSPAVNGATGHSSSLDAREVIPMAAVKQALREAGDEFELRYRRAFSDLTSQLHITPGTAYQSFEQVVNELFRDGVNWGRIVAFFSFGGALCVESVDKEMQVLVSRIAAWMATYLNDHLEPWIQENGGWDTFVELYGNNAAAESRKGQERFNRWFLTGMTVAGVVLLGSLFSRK
* = called active by the depositor; i = inactive; ? = inconclusive; nt = no result shown.

SMILES | E coli Lon inh | MCL1-BIM inh | GLD-1 TGE inh | EBV gp42 block | MEX-5 binding | BCLXL inh
CCN(CC)C1=CC2=CC(=C(C#N)C#N)CCC2CC1 (centres undefined) | i | 20.0 | -172.8 | -61.8 | ? | 51.8*
C=CCn1cc(/C=C/c2cc[n+](C)cc2)c2ccccc21 | -256.5 | 22.6 | 56.6* | nt | ? | 46.3*
CC(=O)Nc1nc2n(n1)C(c1ccc(F)cc1)C=C(c1ccccc1)N2 (centres undefined) | 10.5 | 46.8* | 37.0* | 33.5 | -16.8 | 52.1*
CCOc1cc(NC(=O)C(C)C)c(OCC)cc1NC(=O)Nc1ccccc1 | 4.5 | 4.8 | 4.9 | nt | 2.0 | 5.1
O=C1NC(=S)S/C1=C\c1ccc(SCc2ccccc2)o1 | -22.8 | -32.5 | -32.0 | -74.4 | nt | -5.2
Cc1ccc(-n2nc3c(c2NC(=O)c2ccc4c(c2)OCO4)CS(=O)C3)c(C)c1 (centres undefined) | 9.8 | -1.9 | 5.5 | nt | 1.8 | 0.1
Cc1cccc(S(=O)(=O)C(C#N)c2nc3ccccc3nc2N2CCCC2)c1 (centres undefined) | -8.1 | 10.9 | 13.5 | 91.6* | -8.8 | 25.9
COc1cc(C2C(C#N)=C(N)OC3=C2C(=O)CCC3)c([N+](=O)[O-])cc1OC (centres undefined) | 49.8* | 193.7* | 98.3* | 83.1* | -62.8* | 155.7*
CC(NC(=O)c1cc(F)c(F)cc1Cl)C1CC2CCC1C2 (centres undefined) | -2.4 | 39.3 | -0.2 | nt | 1.1 | 40.6*
Cc1cc2oc3cc(NCCC4CCCN4C)ccc3c(=O)c2cc1C (centres undefined) | -5.8 | 2.4 | -5.9 | nt | 7.7 | 7.3
N#CC(=C=[N-])C1=C(C#N)C(c2ccccc2F)C([n+]2ccccc2)C(O)(C2CC2)N1 (centres undefined) | -15.3 | 9.2 | 1.6 | -19.0 | -0.5 | 11.4
COc1ccc(CNC(=O)CCC(=O)Nc2nnc(C(F)(F)F)s2)cc1 | -2.8 | 7.1 | 1.8 | nt | -2.3 | 6.0
Cc1ccc(C)c(C2C(=O)c3ccccc3C2=O)c1 | 7.4 | 5.0 | 5.1 | nt | -1.8 | 4.4
CN1C(=O)N(C)C(c2cccc([N+](=O)[O-])c2)C2=C1CCCC2=O (centres undefined) | -0.4 | 2.2 | -6.9 | nt | -1.5 | 4.7
CC1CCCCN1C(=S)NC(=O)c1cc(Br)ccc1Cl (centres undefined) | 2.8 | 6.6 | 2.5 | nt | nt | 9.6
CCN(CC(=O)Nc1ccc(OC)cc1)C(=O)Cc1cccs1 | -2.6 | 7.6 | 4.2 | nt | 0.6 | 1.5
CC1(c2ccc(OC(F)F)cc2)NC(=O)N(CC(=O)Nc2ccc(Cl)cc2F)C1=O (centres undefined) | 2.8 | 4.0 | -0.3 | nt | 0.7 | 1.0
COc1cc(/C=N/Nc2nc(=O)[nH]nc2C)cc([N+](=O)[O-])c1O | 6.5 | 9.3 | 5.3 | -2.8 | -78.7* | 14.9
Cc1csc(NC(=O)CN(C)S(=O)(=O)c2cccc3cccnc23)n1 | -4.6 | 3.0 | -3.1 | 6.6 | -2.0 | 6.2
CN(Cc1ccccc1)CC1C2CCC(C2)C1O (centres undefined) | -1.5 | nt | nt | nt | nt | nt
CC1(C(=O)NS(=O)(=O)Cc2ccccc2)CCN1C(=O)Cc1cc(F)ccc1F (centres undefined) | -3.8 | nt | nt | nt | nt | nt
O=c1[nH]c2cc3c(cc2cc1CN(Cc1cccnc1)Cc1nnnn1Cc1ccco1)OCCO3 | -0.2 | 43.9* | 5.9 | -14.2 | -2.7 | 33.6*
COc1cc(C=C2C(=O)c3ccccc3C2=O)ccc1O | 2.6 | -10.0 | -6.3 | -17.0 | -2.2 | 2.2
O=C(COC(=O)c1ccc(CN2CCCC2=O)cc1)Nc1ccc(F)cc1 | -6.1 | -3.0 | 3.8 | nt | nt | 3.0
CCOC(=O)c1cc2c(ccn2C)n1Cc1ccccc1C | -4.1 | 5.4 | 10.6 | 8.1 | 0.9 | 4.8
SMILES | E coli Lon inh | MCL1-BIM inh | GLD-1 TGE inh | EBV gp42 block | MEX-5 binding | BCLXL inh
Cc1cccn2c(=O)c3cc(C#N)c(=NC(=O)c4ccccc4)n(Cc4ccco4)c3nc12 | -0.9 | 31.1 | 20.2 | nt | -18.7 | 34.7*
O=C(Nc1ccccc1F)c1coc(=O)c(Br)c1 | 1.2 | 1.3 | -1.8 | 3.6 | -55.9* | 4.1
N#Cc1c2ccccc2nc2ccccc12 | -6.7 | 7.5 | 5.8 | -15.5 | 1.6 | 37.2*
Cc1[nH][nH]c(=O)c1C(c1ccc(-c2cccc(C(=O)O)c2)o1)c1c(C)[nH][nH]c1=O | 3.7 | 17.5 | 1.6 | -15.7 | -51.9* | 13.9
O=C(CCl)c1cc2c3c(c1)CC(=O)N3CCC2 | -4.0 | 8.7 | 4.3 | nt | -0.6 | 6.5
O=C(N=Nc1ccc(NOC(=O)c2ccccc2Br)cc1)c1ccccc1O | nt | 19.1 | -0.9 | 51.1* | -1.1 | 15.8
CCCCN(C)C1=CC2=CC(=C(C#N)C#N)CCC2CC1 (centres undefined) | i | 18.0 | 14.8 | -183.8 | ? | 38.6*
CCOc1ncccc1C(=O)NCC(c1ccco1)N1CCCCC1 (centres undefined) | 1.5 | nt | -3.9 | nt | nt | nt
CC1CCN(C(=O)/C(=C/c2ccccc2Cl)c2ccccc2)CC1 | -5.8 | 6.1 | 0.2 | -7.0 | -0.3 | 5.9
O=C(c1ccco1)N1CCN(C2=NS(=O)(=O)c3ccccc32)CC1 | -2.2 | -1.9 | -1.7 | -8.2 | 0.9 | -0.1
O=C(N/N=C1\C(=O)c2cccc3cccc1c23)c1ccc(O)cc1 | 2.3 | 3.0 | 6.2 | 7.5 | 0.3 | 8.3
Cc1ccc(S(=O)(=O)Nc2nc3ccccc3nc2NCc2ccco2)cc1 | 38.4* | 42.8* | 24.7 | 17.6 | 1.7 | 40.5*
OCCNc1nc(Nc2ccc(Br)cc2)nc2ccccc12 | nt | -3.8 | 2.4 | 56.0* | -1.4 | 4.4
C#CCOC(=O)/C(=C/C=C/c1ccccc1)NC(=O)c1ccccc1 | 10.0 | 3.4 | 3.4 | 60.6* | 0.1 | 7.6
COc1ccc(OC)c(C2=C/C(=C/c3ccccn3)C(=O)O2)c1 | -17.1 | 1.5 | -58.1 | -31.9 | -41.8* | 31.1*
COc1ccc(NC(=O)Nc2ccc3c(c2)C(=O)N([C@H](C)CO)C[C@H](C)[C@@H](CN(C)C(=O)Nc2ccccc2)O3)cc1 | -3.9 | nt | 1.9 | nt | nt | nt
C=CCN1C(=O)S/C(=C\c2ccc(N3CCOCC3)cc2C)C1=O | -51.1 | -8.0 | -38.2 | -40.5 | -29.1* | -6.8
Nc1ccc(S(=O)(=O)NNC(=O)C(=O)NNc2ccccn2)cc1 | 6.9 | 3.7 | 5.0 | -1.8 | -30.3* | -2.3
Cc1[nH][nH]c(=O)c1C(c1ccc(-c2ccccc2C(=O)O)o1)c1c(C)[nH][nH]c1=O | -2.5 | 15.2 | 6.7 | -20.9 | -35.0* | 11.2
COC(=O)CNc1c(-c2ccccn2)nc2ccc(Br)cn12 | 0.3 | 55.1* | 50.3* | 22.1 | nt | 46.7*
C[C@H](CO)N1C[C@H](C)[C@@H](CN(C)Cc2ccc(-c3ccccc3)cc2)Oc2c(NS(=O)(=O)c3cccs3)cccc2C1=O | -13.0 | nt | 7.2 | nt | nt | nt
Cc1ccc(S(=O)(=O)N2CCN(C(=O)CNC(=O)c3ccc(Br)o3)CC2)cc1 | -2.7 | -5.0 | 1.7 | nt | 1.5 | 3.7
COc1cccc(C2=CC(c3ccc(OC)c(OC)c3OC)n3nnnc3N2)c1 (centres undefined) | 0.7 | -2.9 | 8.0 | -10.1 | -0.2 | 1.0
